# Screening data from PubChem.
# HIF activator – HIF pathway transcriptional activators, primary screen, cell-based, U2OS HRE-luciferase, luminescence; U2OS HRE-luciferase reporter; normalized: DMSO 0%, desferrioxamine 100%; activation, % at 7.5 µM (by protocol); 0.32% of 300,000 active; AID 1910, 2009;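 active = mean activation of at least 10% of the iron chelator positive control signal, with at least half of replicates also reaching 10%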
# Dyrk1A ADPGlo – rat Dyrk1A kinase inhibitors, primary screen, biochemical, single point, plate reader; Dual specificity tyrosine-phosphorylation-regulated kinase 1A (Rattus norvegicus), Q63470; ADP-Glo luminescence, NFATc1 peptide; inhibition, % at 12.5 µM; 0.43% of 310,000 active; AID 504441, 2011; in the data active = inhibition above about 50%;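 also: plate controls were vehicle with enzyme for no effect and no enzyme for full effect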
# PP5 primary – PP5 phosphatase inhibitors, primary screen, biochemical, fluorescence | Serine/threonine-protein phosphatase 5 (Homo sapiens), P53041 | purified PP5c, OMFP substrate fluorescence | inhibition, % at 6.7 µM | 0.18% of 320,000 active | AID 1987, 2009;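 active = inhibition above the campaign's mean inhibition across all tested compounds plus 3 SD, cut at about 9.5% in these data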;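 also: 0% = DMSO only and 100% = 100 µM cantharidin control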
# PP1 counter – PP1-alpha phosphatase inhibitors, primary screen, counter-screen for PP5 inhibitor project, biochemical, fluorescence, OMFP substrate, single point; Serine/threonine-protein phosphatase PP1-alpha catalytic subunit (Homo sapiens), P62136; purified PP1alpha; inhibition, % at 6.7 µM; 0.9% of 320,000 active; AID 2235, 2010;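 active = inhibition above the mean inhibition of all tested compounds plus 3 SD, computed separately for each screening campaign, cut at about 15% in these data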
# STK33 kinase inh – inhibitors of purified STK33 kinase, primary screen, biochemical, ADP-Glo luminescence, homogeneous, cell-free; Serine/threonine-protein kinase 33 (Homo sapiens), Q9BYT3; MBP phosphorylation; inhibition, % at 10 µM; 0.073% of 320,000 active;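 active = inhibition at or above 25%, using the most active replicate where run in duplicate; inactive = inhibition below 25%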
# Target sequence (Q9BYT3 whole entry, looked up): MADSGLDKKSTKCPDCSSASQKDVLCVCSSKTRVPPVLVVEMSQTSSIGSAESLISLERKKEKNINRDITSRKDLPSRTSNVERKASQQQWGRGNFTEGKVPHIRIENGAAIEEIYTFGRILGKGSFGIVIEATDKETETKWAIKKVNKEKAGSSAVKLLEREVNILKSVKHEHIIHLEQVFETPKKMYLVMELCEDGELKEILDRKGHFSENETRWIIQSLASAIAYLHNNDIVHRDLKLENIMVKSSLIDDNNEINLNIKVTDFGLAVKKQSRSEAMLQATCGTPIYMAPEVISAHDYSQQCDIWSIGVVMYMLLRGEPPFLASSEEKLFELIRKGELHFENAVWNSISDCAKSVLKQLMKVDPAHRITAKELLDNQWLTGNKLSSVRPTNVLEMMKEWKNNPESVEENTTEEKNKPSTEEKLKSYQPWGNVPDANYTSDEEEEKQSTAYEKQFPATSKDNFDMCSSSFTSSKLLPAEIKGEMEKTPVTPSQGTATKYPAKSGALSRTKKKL
# PP5 inh confirm – PP5 phosphatase inhibitors, confirmation, biochemical, fluorescence, human; shares compounds with PP5 primary; Purified PP5, fluorogenic phosphatase substrate; inhibition, % at 6.7 µM; 22% of 460 active; AID 2331, 2010; in the data active = inhibition above about 9.5%
# PP1 counter 3x – PP1 phosphatase inhibitors, counter-screen for PP5 inhibitor project, biochemical, fluorescence, triplicate; 4% of 460 active; AID 2355, 2010; PP1 enzyme, fluorescent phosphatase substrate; shares compounds with PP5 primary; inhibition, % at 6.7 µM; in the data active = inhibition above about 16%
# The depositor's hits bear a star; · = no result shown. A selection: hits, their analogues and other compounds. The true share with any hit is near 1.5%.
SMILES,HIF activator,Dyrk1A ADPGlo,PP5 primary,PP1 counter,STK33 kinase inh,PP5 inh confirm,PP1 counter 3x
Cc1cc(N2CCCCC2)nc2ccccc12,1,-1,-1,-4,-1,·,·
O=C(N/C(=C\c1cccc([N+](=O)[O-])c1)C(=O)N1CCCCC1)c1cccs1,0,2,-2,-4,1,·,·
Cc1ccc(OCC(=O)NC2CCCC(C)C2C)c([N+](=O)[O-])n1 (stereo not drawn),·,·,2,-3,-2,·,·
CNS(=O)(=O)c1ccc(NC(=O)c2ccccn2)cc1,1,-3,-7,-1,1,·,·
Cc1cc(C(=O)NNC(=O)c2ccc(C)c([N+](=O)[O-])c2)c(C)o1,·,3,·,·,·,·,·
CCS(=O)(=O)N1CCC(C(=O)Nc2cc(C)ccc2O)CC1,0,·,2,-1,-2,·,·
COc1ccccc1-c1noc(-c2ccccc2C(=O)Nc2cccnc2)n1,0,8,10*,3,1,-4,-2
CC1(C)Cc2c(cnn2-c2ccccc2)C(NC(=O)CCc2ccc(=O)[nH]n2)C1 (stereo not drawn),0,-1,4,3,0,·,·
COc1cc(OC)cc(C(=O)Nn2c(C)nc3ccccc3c2=O)c1,-2,·,4,5,-1,·,·
Cn1cc(CNCCCn2ncc3ccccc32)c(-c2ccccc2F)n1,0,6,16*,-10,0,-4,-7
Cc1ccc(Cl)cc1NC1=C/C(=N\S(=O)(=O)c2cccs2)c2ccccc2C1=O,-3,2,11*,2,0,42*,11
COc1ccc(Br)c(C(=O)Nc2ccc(F)cc2)c1,0,-1,16*,5,5,-3,-4
Cc1cnc(NC(=O)c2ccc3ncsc3c2)s1,·,-7,·,·,·,·,·
O=C(c1ccc([N+](=O)[O-])cc1)N1CCN(c2ncc(Br)cn2)CC1,-10,-4,11*,-4,0,-4,-3
COc1cc(/C=C(\C#N)C(=O)NCCc2ccccc2)cc(OC)c1O,0,0,-1,-1,0,·,·
COc1ccc2occ(C(=O)c3coc4ccc(O)c(CN(C)C)c34)c2c1,0,18,11*,1,4,-2,-2
O=C(Nc1c(F)cc(F)cc1Br)c1cc(-c2ccccc2)on1,-1,6,12*,-3,-1,-3,-2
O=C(O)c1ccccc1NC(c1ccccc1)c1ccc2cccnc2c1O (stereo not drawn),·,4,·,·,·,·,·
O=C(NC1(O)C(=O)c2ccccc2C1=O)c1c(Cl)cccc1Cl,0,21,16*,3,0,42*,7
O=C(NCCc1ccccn1)c1cc(-c2cccc3ccccc23)nc2ccccc12,0,-1,21*,2,-1,-3,-3
Cc1ccc(S(=O)(=O)N2CCOCC2)cc1NC(=O)COC(=O)CSc1ccc(Br)cc1C,0,3,11*,1,1,1,6
Cc1ccc(C(=O)COC(=O)c2ccccc2NC(=O)c2ccccc2)cc1[N+](=O)[O-],0,-3,1,3,-2,·,·
COc1cccc(C(C[N+](=O)[O-])c2c(C)[nH]n(-c3ccccc3)c2=O)c1 (stereo not drawn),55*,-2,12*,2,0,-1,-2
CC1CCCC(C)N1C(=O)COc1ccc(C(=O)Nc2ccccc2N2CCOCC2)cc1 (stereo not drawn),0,0,0,2,-1,·,·
ONC(=Nc1ccccc1Cl)c1ccccc1Cl,0,·,13*,2,1,-1,0
SMILES,HIF activator,Dyrk1A ADPGlo,PP5 primary,PP1 counter,STK33 kinase inh,PP5 inh confirm,PP1 counter 3x
O=C(Nc1ccc(OC(F)(F)F)cc1)N1CCN(c2ccnc3cc(Cl)ccc23)CC1,-1,·,10*,2,1,5,5
O=C(CN1C(=O)CC(c2ccccc2)S(=O)(=O)c2ccccc21)N1CCCC1 (stereo not drawn),-1,-4,-1,-1,-2,·,·
CCN(CC(=O)Nc1ccc2c(c1)OCCO2)C(=O)c1ccc(S(=O)(=O)N(C)C)cc1,-2,-1,0,1,0,·,·
COc1ccc(C(C)C)cc1S(=O)(=O)N1CC(C)OC(C)C1 (stereo not drawn),0,·,10*,-6,-2,-3,-3
COC(=O)CCC(=O)OC1(C)C(=O)C=C2C=C(C3CC3)N(C3CCCC3)C=C2C1=O (stereo not drawn),0,8,12*,3,0,32*,7
O=C(Nc1ccc(Nc2ccccc2)cc1)c1cccc(F)c1,-6,-1,9.8*,-1,-1,3,2
CC(OC(=O)COc1ccccc1Cc1ccccc1)C(=O)N(C)c1ccccc1 (stereo not drawn),0,-1,1,3,-1,·,·
O=C(CSc1nc2ccsc2c(=O)n1CC1CCC(C(=O)O)CC1)c1ccc(F)cc1 (stereo not drawn),0,-2,1,-5,-2,·,·
O=C(Nc1ccccc1C(=O)O)c1cccc(NC(=O)c2ccccc2Br)c1,2,13,-2,2,6,·,·
CCOC(=O)C(=O)Cc1cccnn1,·,-2,·,·,·,·,·
CCc1ccc(S(=O)(=O)/N=C2\C=C(Nc3cccc(C(=O)O)c3)C(=O)c3ccccc32)cc1,2,42,11*,13,1,42*,12
CCOC(=O)NC(NC(=S)Nc1ccccc1[N+](=O)[O-])C(Cl)(Cl)Cl (stereo not drawn),0,19,11*,-5,1,-6,-4
O=C(Nc1ccc(Cl)cc1)N1CCCN(c2ccc(C(F)(F)F)cc2[N+](=O)[O-])CC1,-1,8,12*,0,-1,5,3
CCOC(=O)c1cccc(NC(=O)CSc2nnc(COc3ccccc3)n2CC)c1,0,-5,12*,-3,0,-5,-3
Cc1cc2c(cc(C(=O)OC(C)C(=O)NCc3ccc(F)cc3)n2C)o1 (stereo not drawn),·,5,·,·,·,·,·
Cc1cccc(NC(=O)Cn2c(O)c(N=NC(=O)c3ccncc3)c3ccccc32)c1,0,·,0,1,-2,·,·
CCOC(=O)N/N=C/c1ccccc1OCc1ccc(Cl)cc1,2,2,2,2,-1,·,·
Cc1cc(C)c2nc(C)cc(Nc3ccc(C(=O)N4CCOCC4)cc3)c2c1,-1,-4,11*,1,-1,-4,-4
CC1(C)Cc2c(sc(NC(=O)Nc3ccccc3)c2C(N)=O)CO1,3,3,11*,1,4,-1,-1
CCOC(=O)c1c(NC(=O)CN2C(=O)NC3(CCCCC3)C2=O)sc(C)c1-c1ccc(C)cc1,1,-1,4,0,-3,·,·
COc1ccc(N2C(=O)CC(NNc3nc4ccccc4s3)C2=O)cc1 (stereo not drawn),0,·,12*,-2,0,0,0
